This is a sample that favours compounds with a hit; in the whole collection about 2.4% have one here.
POLB inh – qHTS Assay for Inhibitors of DNA Polymerase Beta; Pol beta primer extension/strand displacement, fluorescence kinetic; Potency, µM (series often up to 114 µM), without a hit: at the highest dose activity change, negative = inhibition, actives largely listed as inhibitors; 340,000 tested, 1.3% active; AID 485314, 2010; also: % is scaled to controls: 0 for no effect and ±100 for the full control effect
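10 nM enzyme + cpd, 15 min RT; start with substrate 50 nM final; read 0 min and after 10 min RT. Corrected, normalized data; 4-parameter Hill curve fit.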
WRN helicase inh – qHTS for Inhibitors of WRN Helicase. 360,000 tested, 0.46% active. WRN helicase unwinding, fluorescent forked duplex, kinetic. Bifunctional 3'-5' exonuclease/ATP-dependent helicase WRN (Homo sapiens), Q14191. AID 651768, 2012. Potency, µM (top dose mostly 114 µM), inactives show at the top dose activity change, negative = inhibition, actives largely listed as inhibitors; also: % is scaled to controls: 0 for no effect and ±100 for the full control effect; nearly all actives have a fitted effect of over 55% in size
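Kinetic fluorescence helicase assay: unwinding of a quenched forked DNA duplex (100 nM final) with 2 mM ATP final raises red fluorescence (525/598 nm). Compounds sat 15 min at room temperature with 20 nM WRN beforehand.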
Pol eta inh – qHTS for Inhibitors of Polymerase Eta | 390,000 tested, 1.2% active | recombinant Pol eta, fluorescent DNA replication assay | AID 588591, 2011 | Potency, µM (doses to about 114 µM), for inactives: top-dose activity change, negative = inhibition, most hits filed as inhibitors; also: % is scaled to controls: 0 for no effect and ±100 for the full control effect
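Pol eta (10 nM) was preincubated with compounds for 15 min at room temperature, after which fluorescent replication substrate (50 nM final) was added to start the reaction. Fluorescence was read kinetically at 0 and 10 min.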
Pol iota inh – qHTS for Inhibitors of Polymerase Iota; Pol iota fluorescent replication assay, 10 min; 390,000 tested, 1% active; AID 588590, 2011; DNA polymerase iota (Homo sapiens), Q9UNA4; Potency, µM (titrated, usually from 115 µM), inactives show at the top dose activity, negative = inhibition, most hits filed as inhibitors
Target sequence (Q9UNA4 whole entry, looked up): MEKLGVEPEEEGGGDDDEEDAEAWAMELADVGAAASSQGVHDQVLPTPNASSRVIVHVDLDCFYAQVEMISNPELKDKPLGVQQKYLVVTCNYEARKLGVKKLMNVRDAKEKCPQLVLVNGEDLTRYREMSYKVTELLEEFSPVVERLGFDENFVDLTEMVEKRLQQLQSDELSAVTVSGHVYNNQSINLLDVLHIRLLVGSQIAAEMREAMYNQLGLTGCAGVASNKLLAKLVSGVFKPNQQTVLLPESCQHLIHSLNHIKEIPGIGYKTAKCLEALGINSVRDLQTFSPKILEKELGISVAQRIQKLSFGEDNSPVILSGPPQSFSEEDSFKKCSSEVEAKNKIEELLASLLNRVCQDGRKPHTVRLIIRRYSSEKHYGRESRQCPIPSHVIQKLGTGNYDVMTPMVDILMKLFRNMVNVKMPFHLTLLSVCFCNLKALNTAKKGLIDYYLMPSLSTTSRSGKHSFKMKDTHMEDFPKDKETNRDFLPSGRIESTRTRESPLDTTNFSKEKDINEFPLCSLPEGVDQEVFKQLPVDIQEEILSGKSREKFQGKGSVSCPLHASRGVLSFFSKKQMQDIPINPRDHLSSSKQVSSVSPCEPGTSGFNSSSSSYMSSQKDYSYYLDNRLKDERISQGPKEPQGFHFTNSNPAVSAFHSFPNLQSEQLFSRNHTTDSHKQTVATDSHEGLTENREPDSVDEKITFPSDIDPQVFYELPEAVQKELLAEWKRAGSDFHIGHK
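Pol iota at 10 nM preincubated 15 min with compounds at room temperature; reaction started with fluorescent substrate, 50 nM final. Fluorescence read kinetically at 0 and 10 min; buffer-only wells as negative control.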
POLK inh – qHTS for Inhibitors of Polymerase Kappa; DNA polymerase kappa (Homo sapiens), Q9UBT6; purified Pol kappa, fluorescent DNA synthesis assay, 10 min; Potency, µM (highest dose often 107 µM), inactives show at the top dose activity, negative = inhibition, actives largely listed as inhibitors; 400,000 tested, 0.53% active; also: % is scaled to controls: 0 for no effect and ±100 for the full control effect
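10 nM Pol kappa preincubated 15 min at room temperature with compounds, then reaction started with substrate at 50 nM final. Fluorescence read kinetically at 0 and 10 min; buffer-only wells served as negative control.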
FEN1 inhibitor – qHTS Assay for the Inhibitors of Human Flap endonuclease 1 (FEN1); P39748; Recombinant FEN1 flap cleavage, fluorescence, 15 min; Potency, µM (top dose mostly 114 µM), for inactives: top-dose activity change, negative = inhibition, hits mostly inhibitors; 390,000 tested, 0.35% active; also: % is scaled to controls: 0 for no effect and ±100 for the full control effect; nearly all actives have a fitted effect of over 65% in size
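Reaction started by adding substrate (50 nM final) to 10 nM enzyme after 15 min room-temperature compound preincubation. Reads at 0 and 15 min, with data normalized and fitted to a four-parameter Hill equation.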
An asterisk follows results filed as active; ? = inconclusive; nt = no result given; ! = not active in a repeat; [ ] = remark or other dose. Calls follow the shape of the dose curve; as a rule, active = well fitted curve in the direction sought with a large enough effect; inconclusive = small, poorly fitted or top-dose-only effect, or another doubt; inactive = no such curve, though single readings can be large; an effect the other way counts as inactive or inconclusive. Potency is read from the fitted curve at half-maximal effect.

SMILES	POLB inh	WRN helicase inh	Pol eta inh	Pol iota inh	POLK inh	FEN1 inhibitor
COc1cc(/C=C2\S/C(=N/S(=O)(=O)c3ccccc3)NC2=O)c([N+](=O)[O-])cc1OC	20.6%	?	22.4µM*	?	-29.7%	?
O=[N+]([O-])c1ccc2c(c1)C=C/C2=C/c1ccccc1	nt	nt	nt	?	-8.2%	-21.5%
O=C(O)c1cc(Cl)c2c(c1)OCO2	?	-11.2%	22.4µM*	?	-39.4%	-15.7%
O=C(CCC(=O)N/N=C/c1ccco1)N/N=C/c1ccco1	-10.9%	-13.5%	-13.9%	120.8%	-3.7%	1.6%
Cc1ccn2c(=O)nc(SCC(=O)N3CCN(c4ccccc4)CC3)nc2c1	nt	-0.8%[11.6 µM]	20µM*	50.1µM*	-13.9%	-10.7%
Cc1cc2c(c(=O)n1-c1ccccc1)C1O[C@](c3ccsc3)(Cc3ccccc31)O2	5.01µM*	nt	nt	nt	nt	nt
CC(C)=CCC[C@](C)(O)C1CC[C@]2(C)[C@@H]1CC[C@@H]1[C@@]3(C)CCC(=O)C(C)(C)[C@@H]3CC[C@]12C (some centres not stated)	nt	nt	nt	nt	2.8%[60.1 µM]	nt
O=Cc1cc(N=Nc2cccc(C(=O)O)c2)ccc1O	35.5µM*	-9.5%[11.6 µM]	?	?	?	-13.9%
Cc1ccc(S(=O)(=O)/N=C2\C=C(Nc3ccc(O)cc3)C(=O)c3ccccc32)cc1	nt	?	?	44.7µM*	-38.4%	?
Cc1ccc(-c2csc3nc(SCC(=O)Nc4ccc(Cl)c(C(=O)O)c4)[nH]c(=O)c23)cc1	?	?	39.8µM*	?	-39.8%	-17.1%
COc1ccc(N(C)S(=O)(=O)c2c(C)[nH]c(=O)[nH]c2=O)c(OC)c1	3.5%	-2.4%	-12.9%	89.1µM*	-6.8%	-0.2%
COc1ccc(OCc2nn3c(-c4ccco4)nnc3s2)cc1	?	-9.8%	?	-6.8%	-5.9%	-8.3%
Cc1ccc(C(=O)Nc2nc3nc(-c4ccccc4)cc(=O)n3[nH]2)cc1	11.6%	-16.0%[11.6 µM]	79.4µM*	-2.2%	6.8%	13.9%
COc1cc([N+](=O)[O-])ccc1-c1ccc(/C=C2\C(=O)ON=C2c2ccccc2)o1	nt	-35.3%[11.6 µM]	79.4µM*	?	-28.4%	?
COc1cc(/C=C2/C=Cc3ccccc32)ccc1N(C)C	nt	nt	nt	70.8µM*	?	-25.6%
CC(=O)Nc1ccc(-c2ccc(NC(C)=O)c(O)c2)cc1O	?	-16.7%[11.6 µM]	35.5µM*	?	?	-1.2%
CCCc1cc(=O)oc2c(CN3CCCC3)c(O)ccc12	20.5%	6.6%	-4.6%	14.3%	-0.6%	-0.9%
CCOc1cc(/C=C2\C(=O)N(Cc3ccc(C)cc3)C(C)=C2C(=O)OC)ccc1O	-1.4%	79.4µM*	-7.4%	-1.5%	-11.9%	-4.5%
COc1ccc(NC(=O)/C(C#N)=C/c2ccc(-c3ccccc3C(=O)O)o2)cc1	23.2%	-14.9%	-17.0%	18.2%	-22.1%	-13.9%
N=C1/C(=C\c2ccc(SCc3ccccc3)o2)C(=O)N=C2SC(CC(=O)N3CCOCC3)=NN12	?	-12.8%	56.2µM*	10µM*	?	-15.1%
CN(C)c1ccc(/C=C/c2ccnc3ccccc23)c(N)c1	nt	nt	nt	-6.0%	5.0%	7.5%
CCCc1ccc(C(=O)NNC(=O)c2ccc(Br)cc2)cc1	44.7µM*	-11.9%	?	?	-21.3%	3.0%
Cc1ccc(-n2cnc3cc(C(=O)NCc4ccc(F)cc4)ccc32)c(C)c1	-0.4%	nt	-7.4%	-4.2%	-7.1%[60.1 µM]	-10.7%
COc1ccc(C)cc1NC(=O)c1ccc2c(SCC(=O)O)c3c(nc2c1)CCCC3	-9.3%	-8.7%	11.8%	-15.2%	-6.6%	-15.9%
O=C(O)c1ccc2c(c1)C(=O)N(CCc1ccccc1)C2=O	18.9%	-0.1%	-23.6%	24.4%	-12.8%	4.1%
SMILES	POLB inh	WRN helicase inh	Pol eta inh	Pol iota inh	POLK inh	FEN1 inhibitor
CCNc1ccc(Br)cc(C(=O)/C=C/c2ccc(Cl)cc2Cl)c1=O	12.6µM*	?	14.1µM*	8.91µM*	?	?
CCCN1Cc2cccc(C(=O)Nc3ccc(OC)cc3OC)c2C1=O	23.1%	nt	nt	44.2%	-6.9%	-12.1%
COc1ccc(C(=O)O)cc1NC(=S)NC(=O)c1ccc(-c2ccc(Cl)cc2)o1	-1.7%	-5.4%[11.6 µM]	20µM*	?	-16.2%	-19.6%
COc1cc2c(cc1OC)CN(Cc1nc3ccsc3c(=O)[nH]1)CC2	?	-34.7%	17.8µM*	?	?	-12.5%
O=C(Nc1ccc(-n2nncc2-c2ccco2)cc1)c1cccc(F)c1	-2.3%	-10.6%	-6.7%	?	-16.8%	-7.4%
CNc1ccc(C=O)cc1I	nt	nt	nt	2.3%	-3.4%	-2.6%
COc1cccc2c(=O)c3c([nH]c12)OC(C)(C)C3	nt	3.5%	-8.6%	23.8%	0.0%	0.6%
O=C(Nc1ccccc1)c1ccccc1O	-0.4%	-0.8%	-11.4%	-8.8%	-6.8%	3.6%
CCC(C(=O)NC1C(=O)N2C(C(=O)O)=C(CSc3nnc(C)s3)CSC12)c1ccccc1 (configuration not stated)	nt	-10.5%	?	-27.0%	-28.9%	16.1%
COc1ccccc1CCn1c(=O)c(-c2cccs2)nc2cncnc21	nt	nt	nt	nt	2.7%[60.1 µM]	nt
O=C(O)CCc1ccc(-c2cccs2)n1CCc1ccccc1	-1.1%	-6.8%	-14.0%	-17.4%	-10.7%	9.8%
CC[n+]1c(/C=C/N(C)c2ccccc2)n(-c2ccccc2)c2ccc(-c3nc4ccccc4s3)cc21	-20.3%	?	?	136.1%	21.2µM*	39.8µM*
Cc1csc(NC(=O)CSCC(=O)O)c1-c1nc2ccccc2s1	-22.9%	-17.0%[11.6 µM]	89.1µM*	?	1.5%	?
Cc1cc(C)n(CCc2nc(-c3cccs3)cs2)n1	3.8%	-15.0%	-6.4%	-8.3%	-18.6%	-2.4%
COC(=O)[C@H](CC(C)C)NC(=O)c1ccc(NC[C@@H](N)CS)cc1-c1cccc2ccccc12	nt	nt	nt	nt	-4.6%[60.1 µM]	nt
COc1ccc(C2C=C3CN(C(=O)OC(C)(C)C)S(=O)(=O)C3CC2OC(=O)c2cccc(C)c2)cc1 (configuration not stated)	nt	nt	nt	17.3%	0.3%	4.0%
CC(C)(C)c1nnc(N/N=C/c2ccc(Br)cc2)n(N)c1=O	2.5%	-14.5%	-20.9%	15.0%	-6.9%	8.5%
CCCSc1cc(N2CCOCC2)nc(-c2ccccc2Cl)n1	79.4µM*	-1.5%	-10.1%	-5.5%	-5.8%	11.1%
COc1ccc(Cn2c(=O)[nH]c3cc(C(=O)NCCC(C)C)ccc3c2=O)cc1	15.4%	nt	-17.1%	25.7%	-2.2%	5.9%
CCOc1ccc(NC(=O)COC(=O)c2ccccc2OCc2ccccc2Br)cc1	nt	nt	nt	-17.7%	-6.3%	6.5%
O=C(O)Cc1ccc(NC(=O)C2CC=CCC2C(=O)O)cc1 (configuration not stated)	22.4µM*	nt	nt	nt	nt	nt

Screening data deposited in PubChem BioAssay by National Center for Advancing Translational Sciences (NCATS).
